Data as given in the supplement of paper PMC6411743.
± gives the standard deviation of the averaged measurements. Targets with the largest changes are over-represented here; the source holds about 6,500 in all.

Legend:
Test in all cases: NP40-soluble protein abundance relative to vehicle (solubility fold change) (ratio); higher = more soluble protein in presence of ATP
[1] = target: T1, GBP1 (UniProt P32455)
T1 sequence (whole entry): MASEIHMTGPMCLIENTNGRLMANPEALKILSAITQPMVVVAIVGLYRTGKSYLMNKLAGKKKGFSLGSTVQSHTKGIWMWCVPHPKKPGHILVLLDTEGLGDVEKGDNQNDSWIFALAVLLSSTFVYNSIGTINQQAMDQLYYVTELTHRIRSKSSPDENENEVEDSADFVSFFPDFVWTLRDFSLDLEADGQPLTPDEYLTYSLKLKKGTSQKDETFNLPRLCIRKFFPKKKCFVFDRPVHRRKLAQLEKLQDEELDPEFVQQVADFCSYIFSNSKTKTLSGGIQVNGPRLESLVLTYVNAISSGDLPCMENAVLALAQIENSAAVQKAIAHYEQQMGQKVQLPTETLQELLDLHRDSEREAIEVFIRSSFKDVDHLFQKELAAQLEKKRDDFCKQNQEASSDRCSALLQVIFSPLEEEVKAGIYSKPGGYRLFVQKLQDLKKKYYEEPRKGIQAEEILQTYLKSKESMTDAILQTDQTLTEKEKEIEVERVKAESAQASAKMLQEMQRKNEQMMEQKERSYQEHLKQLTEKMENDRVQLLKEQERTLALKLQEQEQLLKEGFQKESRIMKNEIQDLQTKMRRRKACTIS
In short: (§1)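 Eight concentrations, 0.1 to 10 mM, were tested on Jurkat crude lysate for 10 min at room temperature and then 3 min at 37 °C, in three independent experiments. The lysate was solubilised with 0.8% NP40 and benzonase, ultracentrifuged, and the supernatant TMT-labelled for LC-MS/MS. Each value is the fold change against the detergent-processed vehicle in its own replicate, from vsn-normalised intensities.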

[2] = target: T2, NKTR (UniProt P30414)
T2 sequence (whole entry): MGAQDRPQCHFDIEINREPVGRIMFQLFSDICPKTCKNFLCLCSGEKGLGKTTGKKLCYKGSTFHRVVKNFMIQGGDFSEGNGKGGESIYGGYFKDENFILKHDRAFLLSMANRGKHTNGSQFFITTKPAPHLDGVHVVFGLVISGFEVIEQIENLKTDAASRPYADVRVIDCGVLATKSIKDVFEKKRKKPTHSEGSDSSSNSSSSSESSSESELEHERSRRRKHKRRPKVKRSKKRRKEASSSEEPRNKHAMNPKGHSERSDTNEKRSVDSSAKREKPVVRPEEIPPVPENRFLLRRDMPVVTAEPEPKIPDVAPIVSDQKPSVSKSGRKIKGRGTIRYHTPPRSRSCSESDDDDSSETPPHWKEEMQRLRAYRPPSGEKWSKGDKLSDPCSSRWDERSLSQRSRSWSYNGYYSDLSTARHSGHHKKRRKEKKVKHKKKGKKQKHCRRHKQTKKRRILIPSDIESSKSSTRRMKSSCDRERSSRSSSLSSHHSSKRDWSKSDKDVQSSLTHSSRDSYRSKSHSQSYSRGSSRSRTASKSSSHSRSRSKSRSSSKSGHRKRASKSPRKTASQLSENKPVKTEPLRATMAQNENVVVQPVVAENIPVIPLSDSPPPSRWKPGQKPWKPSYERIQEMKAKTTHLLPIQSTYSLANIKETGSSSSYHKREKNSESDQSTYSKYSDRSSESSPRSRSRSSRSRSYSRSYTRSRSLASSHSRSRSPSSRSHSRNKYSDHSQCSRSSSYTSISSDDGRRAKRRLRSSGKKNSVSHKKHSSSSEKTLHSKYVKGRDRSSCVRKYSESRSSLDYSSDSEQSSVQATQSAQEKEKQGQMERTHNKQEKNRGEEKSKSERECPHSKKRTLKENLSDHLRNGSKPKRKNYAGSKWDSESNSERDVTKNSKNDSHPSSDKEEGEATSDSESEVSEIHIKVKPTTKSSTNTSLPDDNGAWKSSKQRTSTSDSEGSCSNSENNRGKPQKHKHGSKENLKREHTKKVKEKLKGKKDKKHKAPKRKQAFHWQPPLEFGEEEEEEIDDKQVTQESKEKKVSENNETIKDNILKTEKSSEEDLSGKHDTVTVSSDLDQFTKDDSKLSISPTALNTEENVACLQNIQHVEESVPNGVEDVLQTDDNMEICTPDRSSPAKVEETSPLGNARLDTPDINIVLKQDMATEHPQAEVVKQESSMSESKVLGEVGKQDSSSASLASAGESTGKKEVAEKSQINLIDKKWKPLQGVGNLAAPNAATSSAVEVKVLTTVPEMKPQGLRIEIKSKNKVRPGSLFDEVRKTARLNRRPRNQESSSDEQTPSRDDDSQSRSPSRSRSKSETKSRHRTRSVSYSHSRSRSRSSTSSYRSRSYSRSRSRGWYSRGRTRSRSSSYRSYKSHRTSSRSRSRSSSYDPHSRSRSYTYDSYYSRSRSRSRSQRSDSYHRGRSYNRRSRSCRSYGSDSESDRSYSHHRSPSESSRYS
In short: as §1

[3] = target: T3, SEC24C (UniProt P53992)
T3 sequence (whole entry): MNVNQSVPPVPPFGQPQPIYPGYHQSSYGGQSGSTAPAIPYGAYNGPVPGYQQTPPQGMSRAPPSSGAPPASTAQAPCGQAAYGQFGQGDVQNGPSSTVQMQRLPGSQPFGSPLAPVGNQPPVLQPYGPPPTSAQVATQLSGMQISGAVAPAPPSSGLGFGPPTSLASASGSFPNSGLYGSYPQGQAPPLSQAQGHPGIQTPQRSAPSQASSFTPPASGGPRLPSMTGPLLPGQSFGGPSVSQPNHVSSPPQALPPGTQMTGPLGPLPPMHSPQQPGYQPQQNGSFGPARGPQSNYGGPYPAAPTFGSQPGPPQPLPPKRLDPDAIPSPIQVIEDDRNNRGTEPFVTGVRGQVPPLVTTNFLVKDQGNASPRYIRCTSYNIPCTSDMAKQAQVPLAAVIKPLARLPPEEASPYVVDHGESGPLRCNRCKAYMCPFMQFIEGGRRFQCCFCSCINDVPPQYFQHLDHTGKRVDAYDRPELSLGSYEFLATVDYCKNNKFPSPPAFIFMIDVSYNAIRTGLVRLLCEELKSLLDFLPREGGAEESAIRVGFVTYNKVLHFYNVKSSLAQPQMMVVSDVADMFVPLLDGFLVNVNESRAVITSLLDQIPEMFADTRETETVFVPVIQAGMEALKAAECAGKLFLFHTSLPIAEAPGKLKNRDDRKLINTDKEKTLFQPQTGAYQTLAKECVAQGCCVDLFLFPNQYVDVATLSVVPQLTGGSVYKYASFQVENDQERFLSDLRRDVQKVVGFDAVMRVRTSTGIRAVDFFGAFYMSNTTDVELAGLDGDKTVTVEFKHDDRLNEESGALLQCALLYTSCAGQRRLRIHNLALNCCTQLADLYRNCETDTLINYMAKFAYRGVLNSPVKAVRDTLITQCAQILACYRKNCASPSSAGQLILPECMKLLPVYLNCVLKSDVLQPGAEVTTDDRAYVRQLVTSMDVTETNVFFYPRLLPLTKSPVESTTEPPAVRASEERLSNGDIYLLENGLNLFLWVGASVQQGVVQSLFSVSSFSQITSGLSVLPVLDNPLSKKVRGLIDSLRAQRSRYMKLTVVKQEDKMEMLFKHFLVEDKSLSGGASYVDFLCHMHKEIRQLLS
In short: as §1

[4] = target: T4, SPAG7 (UniProt O75391); settings: concentration: 1mM
T4 sequence (whole entry): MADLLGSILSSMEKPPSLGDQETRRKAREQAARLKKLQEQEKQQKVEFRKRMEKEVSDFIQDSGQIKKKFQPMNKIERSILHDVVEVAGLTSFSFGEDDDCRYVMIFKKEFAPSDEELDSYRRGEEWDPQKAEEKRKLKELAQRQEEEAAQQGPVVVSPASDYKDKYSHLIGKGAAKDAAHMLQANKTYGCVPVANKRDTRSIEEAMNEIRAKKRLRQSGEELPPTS
In short: as §1

Nc1ncnc2c1ncn2[C@@H]1O[C@H](COP(=O)(O)OP(=O)(O)OP(=O)(O)O)[C@@H](O)[C@H]1O [adenosine triphosphate]
NP40-soluble protein abundance ([1]; concentration: 1mM): 0.968 ± 0.053
NP40-soluble protein abundance ([1]; concentration: 2mM): 0.96 ± 0.0051
NP40-soluble protein abundance ([1]; concentration: 4mM): 0.945 ± 0.011
NP40-soluble protein abundance ([1]; concentration: 6mM): 0.979 ± 0.015
NP40-soluble protein abundance ([1]; concentration: 8mM): 0.922 ± 0.018
NP40-soluble protein abundance ([1]; concentration: 10mM): 0.936 ± 0.03
NP40-soluble protein abundance ([2]; concentration: 1mM): 1.53 ± 0.25
NP40-soluble protein abundance ([2]; concentration: 2mM): 1.63 ± 0.19
NP40-soluble protein abundance ([2]; concentration: 4mM): 1.68 ± 0.23
NP40-soluble protein abundance ([2]; concentration: 6mM): 1.83 ± 0.22
NP40-soluble protein abundance ([2]; concentration: 8mM): 1.75 ± 0.19
NP40-soluble protein abundance ([2]; concentration: 10mM): 1.75 ± 0.22
NP40-soluble protein abundance ([3]; concentration: 1mM): 0.99 ± 0.055
NP40-soluble protein abundance ([3]; concentration: 2mM): 0.987 ± 0.057
NP40-soluble protein abundance ([3]; concentration: 4mM): 0.98 ± 0.043
NP40-soluble protein abundance ([3]; concentration: 6mM): 0.919 ± 0.095
NP40-soluble protein abundance ([3]; concentration: 8mM): 0.981 ± 0.019
NP40-soluble protein abundance ([3]; concentration: 10mM): 0.984 ± 0.074
NP40-soluble protein abundance [4]: 0.972 ± 0.053
